Experimental data from the supplement of paper PMC10646978.
± gives the standard deviation.

Experiments:
Conditions in all cases: modulator concentration 10 µM
[1] = test system: RAW-Dual (murine macrophage reporter line); experiment: NF-kB reporter (SEAP) activity fold change vs agonist alone; higher = enhanced NF-kB activity
Procedure, shortened: (§1)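 RAW-Dual murine macrophage reporter cells were plated at 50 000 per well in 384-well plates, pin-transferred compound to 10 μM final, and pre-incubated for 1 hour at 37 °C before a PRR agonist was added and the cells incubated overnight. NF-κB activity was read from supernatant SEAP with QUANTI-Blue at 620 nm absorbance, and IRF activity from Lucia luciferase with QUANTI-Luc by luminescence. Each signal was expressed as fold change by dividing by the mean agonist-only control on the same plate. Two replicate plates were averaged, with errors obtained by propagation.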

[2] = test system: RAW-Dual (murine macrophage reporter line); experiment: IRF reporter (Lucia luciferase) activity fold change vs agonist alone; higher = enhanced IRF activity
Procedure, shortened: as §1

[3] = test system: RAW-Dual (murine macrophage reporter line); experiment: viability score (confluency relative to resting cells, overnight) (fraction); higher = more viable, active = viable (0.7 or more)
Procedure, shortened: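 Overnight exposure to 10 μM final compound was carried out on RAW-Dual macrophages in 384-well plates. IncuCyte software generated two confluency masks over all wells imaged with IncuCyte. The viability score gives confluency in relation to resting cells. A compound met the cutoff if each mask exceeded 70% of resting cells.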

[4] = agonist: CpG ODN 1826 0.5 ug/mL

Compound	NF-kB reporter [1, 4]	NF-kB reporter ([1]; agonist: LPS 0.1 ug/mL)	NF-kB reporter ([1]; agonist: MPLA […])	IRF reporter ([2]; agonist: 3'3'-cGAMP 10 ug/mL)	IRF reporter ([2]; agonist: LPS 0.1 ug/mL)	IRF reporter ([2]; agonist: MPLA […])	viability score [3]
CCOc1ccc(OCCCCOc2cccc(C)c2)cc1	0.961 ± 0.094	1.11 ± 0.074	0.932 ± 0.082	1 ± 0.051	1.27 ± 0.18	1.07 ± 0.068	1.01 (active)
Clc1ccc(C2C=C(c3ccccc3)Nc3ncnn32)cc1 (stereo unspecified)	1.08 ± 0.11	0.939 ± 0.091	0.986 ± 0.057	0.886 ± 0.17	1.1 ± 0.097	0.945 ± 0.062	1 (active)
COCCNCCOc1cc(C)c(Cl)c(C)c1	0.908 ± 0.078	0.952 ± 0.045	0.932 ± 0.085	0.947 ± 0.049	1.52 ± 0.098	1.67 ± 0.17	0.974 (active)
O=c1c2c([nH]c3c(-c4cccc5ccccc45)cnn13)CCCC2	1.02 ± 0.095	1.07 ± 0.067	0.913 ± 0.062	0.987 ± 0.027	1.47 ± 0.23	1.09 ± 0.2	1.01 (active)
O=C(CSC1CCCCC1)Nc1cc(C(F)(F)F)ccc1Cl	0.516 ± 0.045	1.38 ± 0.11	1.39 ± 0.063	1.45 ± 0.14	2.2 ± 0.16	1.47 ± 0.43	1.01 (active)
O=C(NC1CCCCC1)N(Cc1cnc2ccccn12)c1ccccc1	1.01 ± 0.1	1.14 ± 0.088	1.15 ± 0.059	0.997 ± 0.044	1.06 ± 0.053	1.05 ± 0.16	0.995 (active)
COc1cc(C(=O)O)ccc1NC(=O)[C@@H]1N[C@@H](CC(C)(C)C)[C@](C#N)(c2ccc(Cl)cc2F)[C@H]1c1cccc(Cl)c1F	0.35 ± 0.03	0.513 ± 0.052	0.679 ± 0.058	0.608 ± 0.053	1.02 ± 0.21	0.952 ± 0.34	0.122 (inactive)
O=C(Nc1ccc(F)cc1)c1ccccc1Br	1.06 ± 0.092	1.06 ± 0.069	1 ± 0.065	0.73 ± 0.055	1.06 ± 0.065	1.04 ± 0.22	0.979 (active)
Cc1ccc(C(=O)c2ccc(CC(=O)O)n2C)cc1	0.949 ± 0.071	1.01 ± 0.064	1.02 ± 0.048	0.995 ± 0.086	0.993 ± 0.1	1.02 ± 0.092	1 (active)
Cn1c(=O)[nH]c2nnc(-c3cccnc3)nc2c1=O	1.09 ± 0.2	0.961 ± 0.084	0.975 ± 0.081	0.927 ± 0.03	1.22 ± 0.12	1.31 ± 0.13	0.881 (active)
FC(F)(F)c1ccc(CN2CCCC(c3nc4ccccc4[nH]3)C2)cc1 (stereo unspecified)	0.701 ± 0.27	0.876 ± 0.21	0.555 ± 0.2	0.693 ± 0.32	0.829 ± 0.19	0.967 ± 0.23	0.903 (active)
CCOC(=O)C(CCc1ccccc1)NC(C)C(=O)N1Cc2ccccc2CC1C(=O)O.Cl (stereo unspecified)	1.27 ± 0.31	1.05 ± 0.057	0.977 ± 0.072	0.955 ± 0.046	1.22 ± 0.14	1.3 ± 0.13	0.997 (active)
O=C(Nc1ccc([N+](=O)[O-])cc1Cl)c1cc(Cl)ccc1O [Prestw-40]	1.12 ± 0.28	0.92 ± 0.052	0.938 ± 0.068	0.873 ± 0.064	1.12 ± 0.24	0.832 ± 0.13	1.01 (active)
